# Reference: PubChem BioAssay (NCATS)
# Values without a mark were called inactive. Results filed as inconclusive are left out. Activity calls are given as the source filed them. Calls come from the whole dose curve; as a rule, active = well fitted curve in the direction sought with a large enough effect; inconclusive = small, poorly fitted or top-dose-only effect, or another doubt; inactive = no such curve, though single readings can be large; an effect the other way counts as inactive or inconclusive.
# Molecular target: Guanine nucleotide-binding protein G(i) subunit alpha-1 (Homo sapiens) (UniProt P63096)
# Assay: qHTS Assay for Inhibitors of RGS12 GoLoco Motif Activity (Green Fluorophore) (AID 879);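 note: 0% = labeled peptide with Gαi1 and full inhibition = labeled peptide alone without protein; negative values mean loss of peptide binding seen as reduced polarization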
# Details: Galphai1/FITC-RGS12 GoLoco peptide, fluorescence polarization; series mostly up to 57.1 µM; activity, negative = inhibition: at the top concentration
# Outline: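 Fluorescence polarization assay: 50 nM Gαi1 with 10 nM FITC-labeled RGS12 GoLoco peptide in 10 mM Tris pH 7.5, 150 mM NaCl, 0.1 mM GDP, 0.05% NP40, 10 min at room temperature with compound.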
# Chain of Guanine nucleotide-binding protein G(i) subunit alpha-1 (Homo sapiens) (P63096 whole entry, looked up): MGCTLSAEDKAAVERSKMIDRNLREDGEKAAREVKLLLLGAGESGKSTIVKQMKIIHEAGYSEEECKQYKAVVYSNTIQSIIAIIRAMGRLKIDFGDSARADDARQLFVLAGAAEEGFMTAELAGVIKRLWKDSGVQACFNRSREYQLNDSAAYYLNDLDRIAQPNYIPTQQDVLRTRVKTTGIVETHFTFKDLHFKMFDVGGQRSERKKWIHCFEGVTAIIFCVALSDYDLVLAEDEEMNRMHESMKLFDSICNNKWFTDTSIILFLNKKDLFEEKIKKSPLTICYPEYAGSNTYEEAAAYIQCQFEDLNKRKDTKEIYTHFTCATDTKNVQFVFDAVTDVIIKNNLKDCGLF
SMILES,"activity, negative = inhibition [%]",outcome
Clc1cccc(N2CCNCC2)c1,-25.1,
c1ccc(C2CC2)c(OCC2=NCCN2)c1,-16.3,
NCC(CC(=O)O)c1ccc(Cl)cc1 (stereo unspecified),2.66,
COc1ccccc1N1CCNCC1,2.86,
CCCN1CCC[C@@H]2Cc3[nH]ncc3C[C@H]21,,inactive
NN=C(N)N,,inactive

# Molecular target: Cytochrome P450 2C9 (Homo sapiens) (UniProt P11712)
# Assay: qHTS Assay for Inhibitors and Substrates of Cytochrome P450 2C9 (AID 883); note: nearly all actives have a fitted effect of over 60% in size; note: potency is the fitted concentration of half-maximal effect; for activity change, negative = inhibition: % is set by controls: 0 for no effect and ±100 for the full control effect
# Details: recombinant CYP2C9, luciferin-H luminescence, 60 min; series mostly up to 57.1 µM; activity change, negative = inhibition: at the top concentration
# Outline: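 CYP2C9 deoxyluciferin hydroxylation, 37C, 60 min with NADPH regeneration; 10nM enzyme, 100uM Luciferin-H (KM). Glo detection reagent stopped reaction; luminescence normalized to sulphaphenazole (57uM) full inhibition.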
# Chain of Cytochrome P450 2C9 (Homo sapiens) (P11712 whole entry, looked up): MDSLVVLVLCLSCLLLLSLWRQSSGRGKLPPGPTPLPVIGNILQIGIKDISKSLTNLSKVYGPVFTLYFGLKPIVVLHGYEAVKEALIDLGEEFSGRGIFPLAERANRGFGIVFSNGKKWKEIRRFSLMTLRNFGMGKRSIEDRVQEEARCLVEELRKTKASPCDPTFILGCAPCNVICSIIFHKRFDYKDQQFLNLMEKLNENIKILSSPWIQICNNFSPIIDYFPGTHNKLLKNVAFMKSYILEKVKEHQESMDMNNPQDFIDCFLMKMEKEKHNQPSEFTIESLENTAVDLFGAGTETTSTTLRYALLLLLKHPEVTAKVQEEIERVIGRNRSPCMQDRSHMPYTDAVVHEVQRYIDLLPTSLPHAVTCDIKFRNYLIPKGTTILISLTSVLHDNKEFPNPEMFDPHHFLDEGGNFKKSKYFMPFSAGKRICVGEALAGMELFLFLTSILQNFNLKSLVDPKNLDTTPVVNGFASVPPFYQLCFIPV
SMILES,Potency,"activity change, negative = inhibition [%]"
COc1ccc(Cc2nccc3cc(OC)c(OC)cc23)cc1OC,12.6 µM (active),
COc1cc2c(c(OC)c1OC)-c1ccc(OC)c(=O)cc1[C@@H](NC(C)=O)CC2,3.16 µM (active),
CCCN(CCC)CCc1cccc2c1CC(=O)N2,,50.3

# Molecular target: Cytochrome P450 3A4 (Homo sapiens) (UniProt P08684)
# Assay: qHTS Assay for Inhibitors and Substrates of Cytochrome P450 3A4 (AID 884); note: nearly all actives have a fitted effect of over 50% in size; note: potency is the fitted concentration of half-maximal effect; for activity change, negative = inhibition: % is set by controls: 0 for no effect and ±100 for the full control effect
# Details: recombinant CYP3A4, Luciferin-PPXE luminescence; series mostly up to 57.1 µM; activity change, negative = inhibition: at the top concentration
# Outline: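 20 nM human CYP3A4 with 25 uM Luciferin-PPXE (at KM) in 200 mM KPO4, preincubated 10 min with compound; NADPH regeneration started a 60 min RT reaction. Luciferin detected by luminescence, normalized to 57 uM ketoconazole as full inhibition.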
# Chain of Cytochrome P450 3A4 (Homo sapiens) (P08684 whole entry, looked up): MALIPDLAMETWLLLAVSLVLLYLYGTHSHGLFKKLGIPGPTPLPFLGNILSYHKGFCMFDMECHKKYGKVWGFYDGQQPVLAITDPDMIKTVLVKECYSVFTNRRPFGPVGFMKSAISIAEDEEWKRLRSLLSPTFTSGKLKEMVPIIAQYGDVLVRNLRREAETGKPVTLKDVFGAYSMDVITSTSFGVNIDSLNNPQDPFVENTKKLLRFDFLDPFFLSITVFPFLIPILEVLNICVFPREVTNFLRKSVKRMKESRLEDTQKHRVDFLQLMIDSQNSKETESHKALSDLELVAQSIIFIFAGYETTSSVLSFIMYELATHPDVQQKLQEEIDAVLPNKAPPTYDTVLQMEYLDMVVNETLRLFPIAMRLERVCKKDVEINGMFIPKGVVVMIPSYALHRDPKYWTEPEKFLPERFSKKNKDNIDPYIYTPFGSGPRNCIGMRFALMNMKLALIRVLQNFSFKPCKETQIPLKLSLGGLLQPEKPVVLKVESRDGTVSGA
SMILES,"activity change, negative = inhibition [%]",Potency
CC(=O)Nc1cc([As](=O)(O)O)ccc1O,-0.352,
CC(CCc1ccccc1)NC(C)C(O)c1ccc(O)cc1 (stereo unspecified),13.4,
CCC1(C2=NCCN2)Cc2ccccc2O1 (stereo unspecified),-1.48,
O=C(O)c1ccc2[nH]cc(CCCCN3CC=C(c4ccccc4)CC3)c2c1,-11.7,
COc1ccc(C(CN(C)C)C2(O)CCCCC2)cc1 (stereo unspecified),-0.142,
CC[N+]1(C)CCCC(OC(=O)C(O)(c2ccccc2)c2ccccc2)C1 (stereo unspecified),-10.8,
COc1ccccc1N1CCNCC1,-11.8,
Cc1cc(SCc2sc(-c3ccc(C(F)(F)F)c(F)c3)nc2C)ccc1OCC(=O)O,,7.94 µM (active)
NCCc1cc(O)c(O)cc1O,-12.1,
CC(C)=CC1C(C(=O)OCc2cccc(Oc3ccccc3)c2)C1(C)C (stereo unspecified),-8.16,
O=[N+]([O-])c1cc([As](=O)(O)O)ccc1O,0.785,
CCCN1CCC[C@@H]2Cc3[nH]ncc3C[C@H]21,31.7,
